Results reported in paper PMC7862700, “An all-to-all approach to the identification of sequence-specific readers for epigenetic DNA modifications on cytosine”.

Tests used:
Test in all cases: DAPPL (digital affinity profiling via proximity ligation, sequencing); 10 mM Tris-HCl pH 7.5, 50 mM NaCl, 1 mM DTT, 4% glycerol, room temperature, 30 min; GST-TFs on glutathione beads, 16-mer random dsDNA library, 0.1% formaldehyde crosslink after washing; high values mean tight binding
[1] = molecular target: T1, FEV (Homo sapiens, UniProt Q99581 1-238); details: protein: recombinant; tags: N-terminal GST; dsDNA, one strand shown
T1 sequence: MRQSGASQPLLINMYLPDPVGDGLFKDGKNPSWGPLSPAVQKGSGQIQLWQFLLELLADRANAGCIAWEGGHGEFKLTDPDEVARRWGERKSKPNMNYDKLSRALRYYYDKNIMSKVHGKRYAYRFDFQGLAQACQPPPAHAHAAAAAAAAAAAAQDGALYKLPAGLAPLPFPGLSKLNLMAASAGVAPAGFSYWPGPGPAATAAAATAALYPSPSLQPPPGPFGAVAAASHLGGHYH
Procedure, shortened: (§1)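 Sequencing on an Illumina NextSeq500 followed washing, crosslinking with 0.1% formaldehyde, proximity ligation (BsaI/T4 ligase, 1 h, 37 °C) and PCR amplification of pools that had been incubated for 30 min at room temperature with 200 nmole of a random double-stranded 16-mer DNA library in Tris/NaCl/DTT/glycerol buffer. Each pool held DNA-barcoded human transcription factors, expressed in yeast as GST fusions and captured on glutathione beads, plus a tag-only sample. Binding signal is a hexamer's read frequency for a factor divided by its frequency in the tag-only sample.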

[2] = molecular target: ETV5 (Homo sapiens, UniProt P41161 1-510); details: protein: recombinant; tags: N-terminal GST; dsDNA, one strand shown
ETV5, sequence (P41161 whole entry): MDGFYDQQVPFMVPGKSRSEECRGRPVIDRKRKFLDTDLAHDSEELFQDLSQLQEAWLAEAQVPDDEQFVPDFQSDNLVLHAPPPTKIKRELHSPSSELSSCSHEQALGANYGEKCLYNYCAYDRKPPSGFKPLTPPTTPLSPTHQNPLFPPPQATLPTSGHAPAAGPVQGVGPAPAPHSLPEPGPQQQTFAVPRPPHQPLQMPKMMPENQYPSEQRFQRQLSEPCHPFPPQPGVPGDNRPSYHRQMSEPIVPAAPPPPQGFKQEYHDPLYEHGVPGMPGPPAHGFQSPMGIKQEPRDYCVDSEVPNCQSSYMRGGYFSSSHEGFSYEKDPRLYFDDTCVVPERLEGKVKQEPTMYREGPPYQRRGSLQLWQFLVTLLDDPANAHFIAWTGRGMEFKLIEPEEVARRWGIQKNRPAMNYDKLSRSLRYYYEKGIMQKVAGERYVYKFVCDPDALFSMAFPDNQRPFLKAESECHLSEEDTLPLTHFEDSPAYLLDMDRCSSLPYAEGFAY
Procedure, shortened: as §1

[3] = molecular target: HSF1 (Homo sapiens, UniProt Q00613 1-529); details: protein: recombinant; tags: N-terminal GST; chain copies: 3; dsDNA, one strand shown
HSF1, sequence (Q00613 whole entry): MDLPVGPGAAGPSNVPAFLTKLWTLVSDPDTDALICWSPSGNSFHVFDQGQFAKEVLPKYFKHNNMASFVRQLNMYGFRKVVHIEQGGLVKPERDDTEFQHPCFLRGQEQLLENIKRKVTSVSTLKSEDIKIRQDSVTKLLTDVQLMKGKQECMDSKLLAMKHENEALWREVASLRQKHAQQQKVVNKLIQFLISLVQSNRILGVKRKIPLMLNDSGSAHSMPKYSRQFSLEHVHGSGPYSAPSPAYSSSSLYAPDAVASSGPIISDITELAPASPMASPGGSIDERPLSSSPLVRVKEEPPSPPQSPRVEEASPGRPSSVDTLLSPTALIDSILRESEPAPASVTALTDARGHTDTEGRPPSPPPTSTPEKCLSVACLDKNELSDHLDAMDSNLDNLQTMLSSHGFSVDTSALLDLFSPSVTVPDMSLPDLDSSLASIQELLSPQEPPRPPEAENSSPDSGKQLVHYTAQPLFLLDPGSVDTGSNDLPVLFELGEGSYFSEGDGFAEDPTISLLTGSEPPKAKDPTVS
Procedure, shortened: as §1

[4] = molecular target: T2, SPIC (Homo sapiens, UniProt Q8N5J4 1-248); details: protein: recombinant; tags: N-terminal GST; dsDNA, one strand shown
T2 sequence: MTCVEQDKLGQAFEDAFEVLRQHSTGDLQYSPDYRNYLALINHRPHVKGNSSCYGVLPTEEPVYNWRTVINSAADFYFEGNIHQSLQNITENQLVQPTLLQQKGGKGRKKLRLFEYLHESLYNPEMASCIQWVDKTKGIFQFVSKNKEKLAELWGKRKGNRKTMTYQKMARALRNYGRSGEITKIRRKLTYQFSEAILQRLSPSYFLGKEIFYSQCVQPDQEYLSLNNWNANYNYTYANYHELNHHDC
Procedure, shortened: as §1

[5] = molecular target: ELF4 (Homo sapiens, UniProt Q99607 1-663); details: protein: recombinant; tags: N-terminal GST; dsDNA, one strand shown
ELF4, sequence (Q99607 whole entry): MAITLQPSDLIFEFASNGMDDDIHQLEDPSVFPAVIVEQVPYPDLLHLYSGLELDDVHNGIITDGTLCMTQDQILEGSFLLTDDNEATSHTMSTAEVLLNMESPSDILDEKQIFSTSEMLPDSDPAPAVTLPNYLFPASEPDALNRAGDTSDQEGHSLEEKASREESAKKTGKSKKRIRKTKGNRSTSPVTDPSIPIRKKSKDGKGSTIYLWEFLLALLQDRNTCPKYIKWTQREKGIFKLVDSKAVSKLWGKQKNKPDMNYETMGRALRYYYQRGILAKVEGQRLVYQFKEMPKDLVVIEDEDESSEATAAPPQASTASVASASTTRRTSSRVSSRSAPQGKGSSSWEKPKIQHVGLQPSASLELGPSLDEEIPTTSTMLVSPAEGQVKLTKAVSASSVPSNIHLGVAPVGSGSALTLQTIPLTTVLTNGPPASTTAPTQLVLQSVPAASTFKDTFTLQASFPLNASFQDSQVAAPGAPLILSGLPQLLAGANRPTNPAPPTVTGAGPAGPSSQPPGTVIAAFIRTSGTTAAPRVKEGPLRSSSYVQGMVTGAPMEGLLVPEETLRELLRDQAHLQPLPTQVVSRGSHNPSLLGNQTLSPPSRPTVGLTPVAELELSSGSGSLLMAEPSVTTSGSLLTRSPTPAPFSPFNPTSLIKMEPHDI
Procedure, shortened: as §1

[6] = molecular target: T3, ELK4 (Homo sapiens, UniProt P28324-2 1-405); details: protein: recombinant; tags: N-terminal GST; dsDNA, one strand shown
T3 sequence: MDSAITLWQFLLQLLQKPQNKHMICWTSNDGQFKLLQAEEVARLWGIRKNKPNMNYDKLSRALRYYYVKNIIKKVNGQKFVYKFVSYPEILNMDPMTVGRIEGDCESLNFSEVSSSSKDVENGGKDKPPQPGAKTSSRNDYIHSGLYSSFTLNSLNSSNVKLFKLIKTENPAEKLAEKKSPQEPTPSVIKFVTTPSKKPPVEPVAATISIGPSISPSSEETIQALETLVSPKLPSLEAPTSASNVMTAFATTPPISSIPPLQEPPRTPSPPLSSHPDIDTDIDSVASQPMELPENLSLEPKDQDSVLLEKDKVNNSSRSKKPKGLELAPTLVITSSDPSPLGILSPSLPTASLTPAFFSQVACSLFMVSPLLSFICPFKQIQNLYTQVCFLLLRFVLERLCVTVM
Procedure, shortened: as §1

[7] = molecular target: T4, ETV2 (Homo sapiens, UniProt O00321 1-342); details: protein: recombinant; tags: N-terminal GST; dsDNA, one strand shown
T4 sequence: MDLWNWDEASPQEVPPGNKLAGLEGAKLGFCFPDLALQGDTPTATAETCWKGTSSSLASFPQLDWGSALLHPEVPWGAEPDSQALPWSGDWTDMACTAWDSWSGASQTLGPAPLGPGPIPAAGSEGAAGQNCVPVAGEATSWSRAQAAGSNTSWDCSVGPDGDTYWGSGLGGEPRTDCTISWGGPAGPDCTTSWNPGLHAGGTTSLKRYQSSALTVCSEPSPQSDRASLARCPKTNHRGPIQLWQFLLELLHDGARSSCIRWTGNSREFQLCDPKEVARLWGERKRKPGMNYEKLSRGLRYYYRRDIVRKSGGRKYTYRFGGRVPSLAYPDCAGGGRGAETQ
Procedure, shortened: as §1

[8] = molecular target: T5, ELF3 (Homo sapiens, UniProt P78545 1-371); details: protein: recombinant; tags: N-terminal GST; dsDNA, one strand shown
T5 sequence: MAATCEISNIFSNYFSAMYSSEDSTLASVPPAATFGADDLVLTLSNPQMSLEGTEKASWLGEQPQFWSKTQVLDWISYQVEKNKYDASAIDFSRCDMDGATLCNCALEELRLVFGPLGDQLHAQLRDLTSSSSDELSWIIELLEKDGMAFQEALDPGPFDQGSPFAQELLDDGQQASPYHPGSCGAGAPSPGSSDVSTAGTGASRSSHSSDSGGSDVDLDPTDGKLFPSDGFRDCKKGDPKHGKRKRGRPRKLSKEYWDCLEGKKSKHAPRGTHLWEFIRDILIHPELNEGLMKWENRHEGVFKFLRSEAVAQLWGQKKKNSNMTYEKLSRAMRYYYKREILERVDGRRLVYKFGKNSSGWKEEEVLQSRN
Procedure, shortened: as §1

[9] = molecular target: CRX (Homo sapiens, UniProt O43186 1-299); details: protein: recombinant; tags: N-terminal GST; dsDNA, one strand shown
CRX, sequence (O43186 whole entry): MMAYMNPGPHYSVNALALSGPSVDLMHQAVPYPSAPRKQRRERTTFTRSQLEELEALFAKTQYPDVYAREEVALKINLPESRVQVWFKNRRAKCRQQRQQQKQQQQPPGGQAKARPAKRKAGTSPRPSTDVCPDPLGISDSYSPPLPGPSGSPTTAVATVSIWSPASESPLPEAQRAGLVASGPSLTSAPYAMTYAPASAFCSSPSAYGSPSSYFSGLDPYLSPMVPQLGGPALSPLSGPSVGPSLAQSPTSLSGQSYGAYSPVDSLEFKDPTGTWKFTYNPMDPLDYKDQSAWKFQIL
Procedure, shortened: as §1

[10] = molecular target: ETV1 (Homo sapiens, UniProt P50549 1-477); details: protein: recombinant; tags: N-terminal GST; dsDNA, one strand shown
ETV1, sequence (P50549 whole entry): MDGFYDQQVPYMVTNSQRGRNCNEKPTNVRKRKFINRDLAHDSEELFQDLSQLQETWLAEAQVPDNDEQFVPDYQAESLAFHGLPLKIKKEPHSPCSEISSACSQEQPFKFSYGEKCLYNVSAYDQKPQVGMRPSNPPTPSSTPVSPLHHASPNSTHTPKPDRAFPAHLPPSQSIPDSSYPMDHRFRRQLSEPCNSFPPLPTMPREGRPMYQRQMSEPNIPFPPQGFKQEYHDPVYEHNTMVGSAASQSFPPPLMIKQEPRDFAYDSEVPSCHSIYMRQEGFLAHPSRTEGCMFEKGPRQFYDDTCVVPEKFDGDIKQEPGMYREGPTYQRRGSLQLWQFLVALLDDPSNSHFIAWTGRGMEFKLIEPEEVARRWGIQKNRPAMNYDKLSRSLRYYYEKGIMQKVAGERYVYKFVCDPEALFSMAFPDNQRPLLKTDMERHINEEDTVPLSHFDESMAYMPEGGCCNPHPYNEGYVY
Procedure, shortened: as §1

ATTCGC
binding signal [1]: 1.24 fold enrichment (6-mer frequency, TF over GST control)
binding signal [2]: 1.13 fold enrichment (6-mer frequency, TF over GST control)
binding signal [3]: 1.47 fold enrichment (6-mer frequency, TF over GST control)
binding signal [4]: 1.39 fold enrichment (6-mer frequency, TF over GST control)
binding signal [5]: 1.11 fold enrichment (6-mer frequency, TF over GST control)
binding signal [6]: 1.1 fold enrichment (6-mer frequency, TF over GST control)
binding signal [7]: 1.29 fold enrichment (6-mer frequency, TF over GST control)
binding signal [8]: 1.27 fold enrichment (6-mer frequency, TF over GST control)
binding signal [9]: 1.26 fold enrichment (6-mer frequency, TF over GST control)
binding signal [10]: 1.11 fold enrichment (6-mer frequency, TF over GST control)
